In the library only some 1.7% were active in any assay of this set; here they are far more common.
MOR-DOR ag = agonists of human mu-delta opioid receptor heterodimerization; AID 504326; activation, % at 9.3 µM; cells, OPRM1-OPRD1 heterodimerization, luminescence; hit rate 0.3% among 340,000; P35372+P41143; in the data active = activation above about 18%
V-ATPase pH = regulators of yeast V-ATPase proton transport | S. cerevisiae, pHLuorin cytosolic pH fluorescence | response, % at 10 µM | AID 504577 | hit rate 0.37% among 350,000; in the data active = response mostly above about 7.3%, no sharp cut-off; inactive = mostly below about 5.4%; also: actives read high
HTR5A inv ag = inverse agonist of human HTR5A in OPRM1-OPRD1 counter-screen | P47898 | HTR5A cell line, luminescence, inverse agonism | inhibition, % at 9.3 µM | hit rate 0.083% among 340,000; in the data active = inhibition mostly above about 23%, no sharp cut-off; inactive = mostly below about 18%
Target sequence (P47898 whole entry, looked up): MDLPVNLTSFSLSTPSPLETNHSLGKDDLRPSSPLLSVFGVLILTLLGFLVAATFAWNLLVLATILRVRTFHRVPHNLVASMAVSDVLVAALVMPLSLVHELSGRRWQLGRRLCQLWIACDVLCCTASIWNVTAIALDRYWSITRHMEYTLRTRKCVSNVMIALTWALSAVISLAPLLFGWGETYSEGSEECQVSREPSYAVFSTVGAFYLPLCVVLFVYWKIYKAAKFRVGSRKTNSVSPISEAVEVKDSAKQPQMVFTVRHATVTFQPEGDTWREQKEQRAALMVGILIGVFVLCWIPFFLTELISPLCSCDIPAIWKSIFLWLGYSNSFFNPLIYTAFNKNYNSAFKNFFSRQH
MIN6 prolif = inducers of beta-cell replication in MIN6 cells; MIN6 cells proliferation, ATPlite luminescence, 48 h; cells starved in 0.2% serum; 100% = growth in 10% serum; proliferation, % at 10 µM; hit rate 0.29% among 330,000; AID 2380;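 active = compounds whose signal lies at least 3.5 SD above the mean of all wells on their plate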
MOR-DOR inv ag-1 = inverse agonists of human mu-delta opioid receptor heterodimerization; AID 504357; cell-based MOR-DOR heterodimer luminescence, inverse agonism; hit rate 0.21% among 340,000; inhibition, % at 9.3 µM; P35372+P41143; in the data active = inhibition above about 22%, passing the limit was not always enough
HTR5A ag = HTR5A agonism, opioid heterodimer counter-screen; HTR5A agonist assay, luminescence, cell-based; P47898; hit rate 0.61% among 340,000; activation, % at 9.3 µM; in the data active = activation mostly above about 9.5%, no sharp cut-off; inactive = mostly below about 7.6%
MOR-DOR inv ag-2 = counter-screen for HTR5A inverse agonists: OPRM1-OPRD1 heterodimerization inverse agonism; inhibition, % at 9.3 µM; 190 tested, under 10 active; U2OS counter-screen cells, complementation luminescence; shares compounds with HTR5A inv ag; AID 504912
HTR5A inv confrm = HTR5A (human) inverse agonism, confirmation. 190 tested, under 10 active. HTR5A-expressing cells, luminescence. AID 504916. inhibition, % at 9.3 µM. shares compounds with HTR5A inv ag
Of the large screens only hits and unclear results are named; the others gave an inactive call (follow-up assays come after a bar, where shown). Unless noted, no rule for the calls is given here.

O=C(CN1CCN(Cc2ccccc2)CC1)Nc1ccc(Br)cc1	none
C=CCSc1nnc(CC(OC)OC)n1-c1ccccc1	HTR5A inv ag 39 | MOR-DOR inv ag-2 inactive | HTR5A inv confrm inactive
COc1ccccc1C/C(N)=N/OC(=O)/C=C/c1ccccc1	none
COc1ccc(NC(=O)CN(C)S(=O)(=O)c2ccc3c(c2)CCC(=O)N3)c(OC)c1	none
COc1ccc(OCC(=O)NNC(=O)c2cc3ccccc3o2)cc1	HTR5A inv ag 39 | MOR-DOR inv ag-2 inactive | HTR5A inv confrm inactive
O=C(NCc1nnc(SCC(=O)N2CCCC2)o1)c1ccccc1	HTR5A inv ag 45 | MOR-DOR inv ag-2 inactive | HTR5A inv confrm inactive
Cc1sc2ncnc(SCC(=O)N3CCCC(C(F)(F)F)C3)c2c1C (stereo not drawn)	none
COc1ccc(-n2c(-c3ccc(Cl)cc3)c[nH]c2=S)cc1	HTR5A inv ag 38 | MOR-DOR inv ag-2 33 | HTR5A inv confrm inactive
COc1cc(/C=C2/SC(=S)N(CC3CCCO3)C2=O)ccc1O (stereo not drawn)	HTR5A inv ag 44 | MOR-DOR inv ag-2 inactive | HTR5A inv confrm inactive
Cc1cc(=O)n2c3c(c4c(cc13)c(CN(C)C)cc(=O)n4C)OC2	none (no result: MIN6 prolif)
CCOC(=O)CCCCCC(=O)Nc1ccc2c(c1)C(=O)N([C@H](C)CO)C[C@@H](C)[C@@H](CN(C)C(=O)CCC(F)(F)F)OCCCC[C@H](C)O2	none (no result: MOR-DOR ag, HTR5A inv ag, MIN6 prolif, MOR-DOR inv ag-1, HTR5A ag)
Cc1nn(-c2ccccc2)c2c1C(c1ccncc1)C(C#N)=C(N)O2 (stereo not drawn)	none
Cc1cc(N(CCO)CCO)ccc1N=Nc1cc(F)ccc1F	HTR5A inv ag 27 | MOR-DOR inv ag-2 inactive | HTR5A inv confrm inactive
Cc1cc(C)n2nc(C(=O)OCC(=O)Nc3ccc(C)c(S(=O)(=O)N4CCOCC4)c3)nc2n1	HTR5A inv ag 28 | MOR-DOR inv ag-2 inactive | HTR5A inv confrm inactive
O=[N+]([O-])c1ccccc1CNC1CCCc2ccccc21 (stereo not drawn)	none
C[n+]1cn(Cc2ccc(C#N)cc2)c2ccccc21	none
Cc1cccc(C(=O)Nc2ccc(C(=O)Nc3ccc(O)cc3)cc2)c1	none
C=CC[n+]1c(-c2ccc(Cl)cc2Cl)csc1Nc1c(C)n(C)n(-c2ccccc2)c1=O	HTR5A inv ag 36 | MOR-DOR inv ag-2 inactive | HTR5A inv confrm inactive
COc1cc(C(CCN2CCOCC2)c2c(OC)cc(OC)c3c(-c4ccccc4)cc(=O)oc23)cc(OC)c1OC (stereo not drawn)	HTR5A inv ag 17 (no result: MIN6 prolif) | MOR-DOR inv ag-2 inactive | HTR5A inv confrm inactive
Cc1ccc(C)c(NC(=O)CS(=O)(=O)c2c[nH]c3ccccc23)c1	none
CN1CCN(c2ncnc3c2c(-c2ccccc2)cn3-c2ccc(F)cc2)CC1	HTR5A inv ag 39 | MOR-DOR inv ag-2 inactive | HTR5A inv confrm inactive
O=C1N[C@@H](Cc2ccccc2)COC(=O)[C@H](Cc2ccc(F)cc2)CC/C=C/C[C@@H]1CC(=O)N(CCO)Cc1ccccc1	HTR5A inv ag 37 | MOR-DOR inv ag-2 inactive | HTR5A inv confrm inactive
CCN(CC)C(=O)CSc1nc2ccccc2c(=O)n1OC(C)C	HTR5A inv ag 38 | MOR-DOR inv ag-2 inactive | HTR5A inv confrm inactive
COc1ccc(Cl)cc1NC(=O)c1cc(-c2ccccc2O)n[nH]1	none
COc1ccccc1N(CC(=O)Nc1ccccc1C(=O)N1CCOCC1)S(C)(=O)=O	none
C=CCn1c(SCC(=O)Nc2ccc(C(=O)O)cc2)nc2sc(C)c(C)c2c1=O	none
CCOC(=O)C1(C(=O)OCC)NC(=O)CC1C (stereo not drawn)	none (no result: MIN6 prolif)
COc1cc(/C=C2\SC(=S)N(NC(=O)c3cccnc3)C2=O)ccc1O	HTR5A inv ag 22 | MOR-DOR inv ag-2 inactive | HTR5A inv confrm inactive
Cc1ccc(C)c(CNC(=O)Nc2ccccc2)c1	none
O=C(NN1C(=O)/C(=C/c2ccc(O)c(O)c2)SC1=S)c1ccccc1	HTR5A inv ag 31 | MOR-DOR inv ag-2 inactive | HTR5A inv confrm inactive
CC(/C=C/c1cccc([N+](=O)[O-])c1)=N\NC(=O)c1ccncc1	none
Cc1cc(C)nc(N/N=C/c2cc(Br)ccc2O)n1	HTR5A inv ag 33 | MOR-DOR inv ag-2 inactive | HTR5A inv confrm inactive

Assay outcomes as filed in PubChem BioAssay.
